Results on 10 compounds are retold here after ChEMBL document CHEMBL1157539, “Thousands of chemical starting points for antimalarial lead identification” (Nature, 2010).

Holding throughout (assay type): functional
Assay [1] has as its system Plasmodium falciparum. The assay is described as follows: GSK_TCMDC: Inhibition of Plasmodium falciparum 3D7 in whole red blood cells, using parasite LDH activity as an index of growth. Test compounds present at 2uM.
In assay [2] the test system is Plasmodium falciparum. As to the kind of experiment: GSK_TCMDC: Inhibition of Plasmodium falciparum Dd2 in whole red blood cells, using parasite LDH activity as an index of growth. Test compounds present at 2uM.
For a further assay, the system named is HepG2. As to the kind of experiment: GSK_TCMDC: Percent inhibition of human HepG2 cell line. Test compounds present at 10uM.

The structures appear in SMILES notation.

In the case of `Cc1ccc(-c2cnc(N)c3cc(-c4ccnc(N)n4)ccc23)cc1`, the Inhibition (commonly the relative decrease from the control value, in per cent) in the assay on Plasmodium falciparum [1] was 99%; with Plasmodium falciparum [2], 94%; with HepG2 it was 41%.

For the compound `CSC1=NC(=Nc2c(C)cccc2C)C2(CCCCC2)N1c1ccccc1Cl`, the figures for the Inhibition in the assay with Plasmodium falciparum [1], in the assay with Plasmodium falciparum [2] and in the assay on HepG2 were 95%, 57% and 22%, respectively.

Take `Cn1c(N)cc(-c2ccc(Br)cc2)c2c(=O)nc(N)nc1-2`: the Inhibition in the assay on Plasmodium falciparum [1] is 80%; in the assay with Plasmodium falciparum [2], 57%; in the assay on HepG2 it was 5%.

Regarding `Cl.O=C(c1cccc(COc2ccc3c(c2)CCN(C2CCCC2)CC3)c1)N1CCN(c2ccncc2)CC1`, the Inhibition in the assay with Plasmodium falciparum [1] amounted to 100%; in the assay on Plasmodium falciparum [2], 35%; in the assay with HepG2 it was 49%.

As for `CC(Oc1c(C2CCN(CCCCNC(=O)c3ccc(-c4ccc(C#N)cc4)cc3)CC2)ccc2c1CCCC2)C(N)=O` (stereo not given), the figures for the Inhibition in the assay with Plasmodium falciparum [1], in the assay with Plasmodium falciparum [2] and in the assay with HepG2 were 100%, 83% and 41%, respectively.

For `CN(C)CC(=O)Nc1ccc(-c2ccc3ccnc(N)c3c2)cc1.O=C(O)C(F)(F)F`, the Inhibition in the assay with Plasmodium falciparum [1] worked out at 100%; in the assay with Plasmodium falciparum [2], 99%; with HepG2 it was 69%.

For `CC(C)C(=O)NC(Nc1ccc([N+](=O)[O-])cc1)C(Cl)(Cl)Cl` (stereo not given), the Inhibition with Plasmodium falciparum [1] amounted to 97%; in the assay on Plasmodium falciparum [2], 84%; in the assay with HepG2, 7%.

As to `CC(Cc1ccc(NC(=O)c2ccc(CC(C)NCc3ccc(Cl)c(Cl)c3)cc2)cc1)NCCc1cccc(Cl)c1` (stereo not given), the Inhibition in the assay on Plasmodium falciparum [1] was found to be 92%; in the assay with Plasmodium falciparum [2], 33%; with HepG2, 26%.

For `COc1ccc(CNC(=O)c2cnc3c(O)cccc3c2Nc2cccc(NC(=O)c3ccc(Cl)c(Cl)c3)c2)cc1.O=C(O)C(F)(F)F`, the Inhibition is 96% in the assay with Plasmodium falciparum [1], 89% in the assay with Plasmodium falciparum [2] and 54% in the assay with HepG2.

On to `COc1ccc(CC2(c3ccc(F)cc3)N=C(N)N(CCCc3ccc4c(c3)OCO4)C2=O)cc1.O=C(O)C(F)(F)F` (stereo not given), for which the Inhibition in the assay on Plasmodium falciparum [1] worked out at 98%; in the assay on Plasmodium falciparum [2], 97%; in the assay with HepG2, 60%.
